# Experimental data taken from PubChem BioAssay (NCATS).
# Key:
# [1] = qHTS profiling for inhibitors of Plasmodium falciparum (3D7) proliferation (AID 743322);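 further: infected erythrocytes exposed to compound for 72 h before lysis; 100% = DMSO vehicle wells and 0% = 0.29 µM artemisinin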; details: P. falciparum 3D7 proliferation; at 28.7 µM (top of the series)
# Procedure, shortened: (§1)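 Parasite DNA was quantified by SYBR Green I fluorescence (ex 485, em 535 nm) after overnight lysis in saponin/Triton buffer at room temperature. Cultures at 0.3% parasitemia and 2.5% hematocrit were first exposed to compound for 72 h at 37 C; signals were normalised to artemisinin (0.29 uM) and vehicle wells.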
# [2] = qHTS profiling for inhibitors of Plasmodium falciparum (DD2) proliferation (AID 743323); details: lower = more inhibition; at 28.7 µM (top of the series)
# Procedure, shortened: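 P. falciparum Dd2-infected erythrocytes (0.3% parasitemia, 2.5% hematocrit) exposed 72 h at 37 C, 5% CO2. Lysis with SYBR Green, overnight at room temperature, fluorescence 485/535 nm; normalized to 0.29 uM artemisinin and DMSO.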
# [3] = qHTS profiling for inhibitors of Plasmodium falciparum (HB3) proliferation (AID 743324); details: Plasmodium falciparum HB3 blood-stage proliferation; at 28.7 µM (top of the series);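 further: 100% = DMSO vehicle wells and 0% = artemisinin-treated control wells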
# Procedure, shortened: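 SYBR Green fluorescence (485 ex/535 em) of lysed cultures, incubated overnight at room temperature in the dark, quantifies parasite DNA. Infected erythrocytes at 0.3% parasitemia and 2.5% hematocrit were exposed 72 h; values normalized to DMSO and 0.29 uM artemisinin controls.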
# [4] = qHTS profiling of the MIPE4 collection as inhibitors of Plasmodium falciparum (3D7) proliferation (AID 743344);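 further: scaled between DMSO vehicle wells and 0.29 µM artemisinin as full inhibition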; details: P. falciparum 3D7 in erythrocytes, SYBR Green DNA fluorescence, 72 h; at 28.5 µM (top of the series) unless noted
# Procedure, shortened: as §1
# [5] = qHTS profiling of the MIPE4 collection as inhibitors of Plasmodium falciparum (DD2) proliferation (AID 743345); details: P. falciparum Dd2 in erythrocytes, SYBR Green DNA, 72 h; at 28.5 µM (top of the series) unless noted
# Procedure, shortened: as §1
# [6] = qHTS profiling of the MIPE4 collection as inhibitors of Plasmodium falciparum (DD2) proliferation (Rep 2) (AID 743346); details: P. falciparum Dd2 in erythrocytes, SYBR Green DNA, 72 h; at 28.5 µM (top of the series) unless noted
# Procedure, shortened: as §1
# [7] = qHTS profiling of the MIPE4 collection as inhibitors of Plasmodium falciparum (HB3) proliferation (AID 743347);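 further: plate controls were DMSO vehicle wells for no effect and artemisinin wells for full effect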; details: P. falciparum HB3 in erythrocytes, SYBR Green DNA, 72 h; at 28.5 µM (top of the series) unless noted
# Procedure, shortened: as §1
# [8] = High-throughput drug toxicity screening in the BPDCN cell line Gen2.2 (AID 1224824); details: Gen2.2 BPDCN cells; at 45.8 µM (top of the series) unless noted;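 further: cells exposed to compounds for 48 h before reading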
# Procedure, shortened: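 Gen2.2, 500 cells/well, phenol red-free RPMI/10% FBS/Pen-Strep; 48 h cpd, 37 °C/5% CO2; CTG lum, 15 min RT. Norm: DMSO = 100%, bortezomib 9.2 uM final = 0%.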
# [9] = High-throughput drug toxicity screening in the BPDCN cell line Cal-1 (AID 1224825); details: Cal-1 BPDCN cell viability, qHTS; at 45.8 µM (top of the series) unless noted;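 further: cells exposed to compounds for 48 h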
# Procedure, shortened: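 Percent activity derived from CellTiter-Glo luminescence, scaling DMSO to 100% and 9.2 uM final bortezomib to 0%. BPDCN Cal-1 cells (500/well, RPMI plus 10% FBS) incubated with compounds 48 hours at 37C before reading.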
Compound,remaining parasite growth % (stronger effect = lower value) [1] [%],"activity, percent of control [2] [%]","remaining proliferation (% of control), lower = more inhibition [3] [%]","parasite growth, % of DMSO control [4] [%]","parasite growth remaining, % of DMSO control (lower = more inhibition) [5] [%]","parasite growth, % of control (lower = inhibition) [6] [%]","growth, % of control [7] [%]","cell viability, % of control (lower = more cytotoxic) [8] [%]",viability (% of control) [9] [%]
C[C@@]12O[C@@H](C[C@]1(O)CO)n1c3ccccc3c3c4c(c5c6ccccc6n2c5c31)CNC4=O,-0.0626,0.326,0.698,6.66,6.07,28.1,9.72,9.33,5.8
Cn1cncc1[C@@](N)(c1ccc(Cl)cc1)c1ccc2c(c1)c(-c1cccc(Cl)c1)cc(=O)n2C,-0.555,5.8,1.12,6.1,,20.3,5,3.19,2.26
CC(C)[C@H](C(=O)Nc1ccc(C(=O)NO)cc1)c1ccccc1,-0.0537,0.199,0.544,5.04,6.95,12.7,9.39,13.6,6.36
COc1cc(C)c(Sc2cnc(NC(=O)c3ccc(CNC(C)C(C)C)cc3)s2)cc1C(=O)N1CCN(C(C)=O)CC1 (stereo unspecified),,,,16.2,16,18.9,4.37,140,6.82
CCCCCCCCCC(=O)N[C@@H](Cc1c[nH]c2ccccc12)C(=O)N[C@H](CC(N)=O)C(=O)N[C@@H](CC(=O)O)C(=O)N[C@@H]1C(=O)NCC(=O)N[C@@H](CCCN)C(=O)N[C@@H](CC(=O)O)C(=O)N[C@H](C)C(=O)N[C@@H](CC(=O)O)C(=O)NCC(=O)N[C@H](CO)C(=O)N[C@@H]([C@@H](C)CC(=O)O)C(=O)N[C@@H](CC(=O)c2ccccc2N)C(=O)O[C@@H]1C,,,,409,96.7,108,299,128,108
Cc1ccc2nc(NC(=O)CSc3nc4c(c(=O)n3-c3ccccc3)SCC4)sc2c1,,,,29.9,82.9,72.4,42.3,120,15.8
Cc1coc2c1C(=O)C(=O)c1c-2ccc2c1CCCC2(C)C,,,,5.71,9.98,26.2,4.66,93.2,83.1
NCC(=O)Nc1ccc(-n2nc(C(F)(F)F)cc2-c2ccc3c(ccc4ccccc43)c2)cc1,,,,5.62,8.46,12.2,4.19,1.18,0.933
CCNC(=O)Nc1ccc2ncc(Nc3ccc(C)cc3)nc2n1,,,,19.5,71.6,33,16.3,50.5,19.7
Cc1c(CN2CCN(S(C)(=O)=O)CC2)sc2c(N3CCOCC3)nc(-c3cnc(N)nc3)nc12,,,,5.64,14.2,,5.68,16.1,19.3
CC1(C)CC(=O)c2c(C(F)(F)F)nn(-c3ccc(C(N)=O)c(NC4CCC(OC(=O)CN)CC4)c3)c2C1 (stereo unspecified),,,,7.32,8.43,11.6,4.41,1.95,13.9
Cc1cc(Nc2ncnc3ccc(-c4ccc(CNCCS(C)(=O)=O)o4)cc23)ccc1Oc1ccn2ncnc2c1,,,,5.93,7.77,,2.65,3.66,0.85
NC(=O)c1cccc2cn(-c3ccc([C@@H]4CCCNC4)cc3)nc12,,,,12.4,11.3,25.3,6.74,116,5.94
Nc1nc(NCCNc2ncc(-n3ccnc3)c(-c3ccc(Cl)cc3Cl)n2)ccc1[N+](=O)[O-],,,,16.9,80,44.4,4.45,9.17,4.88
CCS(=O)(=O)c1cccc(-c2cc(C(=O)NC3CCN(C)CC3)c(C)c3[nH]c4ncc(C)cc4c23)c1,,,,5.84,9.76,15.1,7.05,7.25,2.47
CC(=O)Nc1nc(C)c(-c2ccc(Cl)c(S(=O)(=O)NCCO)c2)s1,,,,4.79,7.49,10,2.77,17.8,18.7
CCN(CC)CCNC(=O)c1ccc2nc(-c3ccccc3)c(-c3ccc(CN4CCC(n5c(=O)[nH]c6ccccc65)CC4)cc3)nc2c1,,,,4.56,5.78,19.4,8.22,1.68,0.965
CCCCOc1c(C(=O)c2c(F)cc(C)cc2F)cnc2n[nH]cc12,,,,71.2,98.1,43.3,92.5,8.67,26.5
CNC(=O)c1c(F)cccc1Nc1nc(Nc2cc3c(cc2OC)CCN3C(=O)CN(C)C)nc2[nH]ccc12,,,,3.51,6.69,6.76,2.27,5.55,2.8
CC=CC1=C(C(=O)O)N2C(=O)[C@H](NC(=O)[C@H](N)c3ccc(O)cc3)[C@@H]2SC1,,,,99.8,99.9,,88,52.6,89.2
COc1cccc2c(NCc3ccccc3)nc(-n3c(N)nc4ccccc43)nc12,,,,5.92,5.67,11.4,3.05,3.5,2.1
